Each structure is given as a SMILES string. Activity calls are given as the source filed them. Cut-off read from the data, not from the text of the source: active = inhibition above about 31%; inactive = the rest.

The test can be described thus: 384-well plate pilot, post-Golgi transport modulator project, inhibition of yeast transport mutant growth (AID 636). Conditions: absorbance 615 nm, about 18 h, hits give high values.
For `CCOC(=O)C(NC(C)=O)(NS(=O)(=O)c1ccccc1)C(F)(F)F` (stereo unspecified), the inhibition (in general, the drop in the measured response relative to a control, in per cent) was -4.16% (inactive).
Regarding `N#Cc1c(/N=C/c2ccco2)sc2c1CCC2`, the inhibition is -2.76% (inactive).
Regarding `c1ccc(-c2noc(C34CC5CC(CC(C5)C3)C4)n2)nc1`, the inhibition was -4.87% (inactive).
Turning to `COc1cc(S(=O)(=O)N2CCOCC2)ccc1NC(=O)COC(=O)C12CC3CC(CC(C3)C1)C2`, the inhibition is 0.38% (inactive).
For the molecule `Cc1cc(C)n(-c2nc3c(c(=O)n(Cc4ccc(Cl)c(Cl)c4)c(=O)n3C)n2C)n1`, the inhibition was -1.69% (inactive).
As for `O=C(CCN1C(=O)COc2ccccc21)NCCCN1CCN(c2ccccc2F)CC1`, the inhibition is -3.64% (inactive).
As for `CC(=O)c1cc(F)c(N2CCN(C(=O)Cc3ccccc3)CC2)cc1C`, the inhibition is 0% (inactive).
The figure for `COc1ccc(-n2nnnc2-c2cccc(OC)c2)cc1` is -5.95% (inactive); for `COc1ccc(OC)c(Nc2cc(-c3ccccc3)nc(N)n2)c1` it is -5.92% (inactive).
Consider `Cc1ccc(-c2csc3ncn(-n4c(C)ccc4C)c(=O)c23)o1`, for which the inhibition is -5.27% (inactive).
For `O=C(CN1C(=O)CCSc2ccccc21)Nc1ccccc1` the value was -7.67% (inactive); for `CC(=O)Nc1ccc(S(=O)(=O)Nc2nc3ccccc3nc2N2CCCC2)cc1`, -7.87% (inactive).
For `CC(=O)c1cnc2cc(-c3ccccc3)nn2c1C` the value was 0% (inactive); for `Nc1cc(C(=O)O)ccc1Nc1ccc(F)c(F)c1`, 2.4% (inactive).
For the molecule `O=C(NCc1cccnc1)c1cn(CCc2ccccc2)nn1`, the inhibition is -5.27% (inactive).
Regarding `COc1ccc(-n2c(SCc3ccc(C#N)cc3)nnc2-c2ccccn2)cc1`, the inhibition is -7.16% (inactive).

Source of the values: PubChem BioAssay.
